Inconclusive results are not listed. A number with no mark means an inactive call. The source made the active and inactive calls. The call rests on the fitted dose curve; in most records, active means well fitted cell-killing curve with a large enough effect; inconclusive means small, poorly fitted or top-dose-only effect, or effect the other way; inactive means no such curve, though single readings can be large or run the other way.
Potency means the concentration at half of the fitted maximal effect.

The nature of this assay: Quantitative High-Throughput drug screen in 47 multiple myeloma cell lines against the NCATS MIPE library collection: PE2_PLB cell viability assay (AID 1919869). Further: nearly all actives have a fitted effect of over 35% in size. To be noted: PE2_PLB myeloma cells viability, ATP luminescence, 48 h; series mostly up to 45.8 µM; viability (% of control): at the top concentration. An excerpt:
PI: Beverly A. Mock Ph.D.
Laboratory of Cancer Biology and Genetics,
Center for Cancer Research, National Cancer Institute,
National Institute of Health, Bethesda, Maryland
Drug resistance and disease progression are common in multiple myeloma (MM) patients, underscoring the need for new therapeutic combinations. […] We hypothesized that effective combinations would reduce MYC expression and enhance p16 activity. […] These preclinical data identify potentially useful drug combinations for evaluation in drug-resistant MM and reveal potential mechanisms of combined drug sensitivity.
Described herein is the primary MIPE qHTS used to cherrypick compounds. Validated compounds were then further tested for potential synergistic activiy.
[1] Peat TJ, Gaikwad SM, Dubois W, Gyabaah-Kessie N, Zhang S, Gorjifard S, Phyo Z, Andres M, Hughitt VK, Simpson RM, Miller MA, Girvin AT, Taylor A, Williams D, D'Antonio N, Zhang Y, Rajagopalan A, Flietner E, Wilson K, Zhang X, Shinn P, Klumpp-Thomas C, McKnight C, Itkin Z, Chen L, Kazandijian D, Zhang J, Michalowski AM, Simmons JK, Keats J, Thomas CJ, Mock BA. Drug combinations identified by high-throughput screening promote cell cycle transition and upregulate Smad pathways in myeloma. Cancer Lett. 2023 Aug 1;568:216284. doi: 10.1016/j.canlet.2023.216284. Epub 2023 Jun 24. PMID: 37356470; PMCID: PMC10408729.
SEQUENCE No. (e.g., 1, 2, 3, etc.); […] (e.g., Cells, Incubation, Reagent, etc.); VALUE and DESCRIPTION.
1; Cells; 5 uL; white, solid bottom 1536-well Greiner assay plate.
2; Compounds; 23 nL; Kalypsis pin tool (Wako USA) equipped with a 1536-well pin head to transfer to the assay plates.
3; Incubation; 48 hours; 37C incubation.
4; Reagent;5uL; CellTiter Glo (Promega).
5; Detector; 425V; Luminescence; Viewlux PerkinElmer.
NOTES (numbers refer to Sequence numbers above)
1. The cell-based screening methods employed in this study were like those previously published. Briefly, the corresponding myeloma cell lines were screened in 1,536-well plates with 500 cells, 5-uL per well for inhibition of cell viability (assessed by measuring ATP levels with CellTiterGlo).
2. NCATS MIPE 4.0 library of approved and investigational drugs were added using the Kalypsis pin tool. Wells treated with DMSO only for 100% viability and media only for 0% viability were used as controls.
3. The assay plates were covered and incubated for 48 hours in a 37C, 5% CO2 incubator with controlled humidity.
4. After 48 hours, CellTilter-GloTM luminescent substrate mix (Promega) reagent was added to the assay plate and plates we incubated for 5 min at room temperature.
5. Signal was measured as median relative luminescence units on a ViewLux (PerkinElmer) multiplate reader.
[1] Heske CM, Davis MI, Baumgart JT, Wilson K, Gormally MV, Chen L, Zhang X, Ceribelli M, Duveau DY, Guha R, Ferrer M, Arnaldez FI, Ji J, Tran HL, Zhang Y, Mendoza A, Helman LJ, Thomas CJ. Matrix Screen Identifies Synergistic Combination of PARP Inhibitors and Nicotinamide Phosphoribosyltransferase (NAMPT) Inhibitors in Ewing Sarcoma. Clin Cancer Res. 2017 Dec 1;23(23):7301-7311. doi: 10.1158/1078-0432.CCR-17-1121. Epub 2017 Sep 12. PMID: 28899971; PMCID: PMC6636827.
Regarding `CNCC(O)c1ccc(O)cc1` (configuration not stated), the “viability (% of control)” value is 83%.

Regarding `C[C@@H]1[C@@H](CC(C[C@H]2O[C@@H]3O[C@]4(C)CC[C@@H]5[C@H](C)CC[C@@H]([C@H]2C)[C@@]35OO4)C[S+](=O)([O-])c2ccc(COC(=O)N(C)C)cc2)O[C@@H]2O[C@]3(C)CC[C@H]4[C@H](C)CC[C@@H]1[C@@]24OO3` (some centres not stated), the Potency was 0.264 µM (active).

In the case of `Cn1c(CCCC(=O)O)nc2cc(N(CCCl)CCCl)ccc21`, the Potency is 8.33 µM (active).

Consider `CN1CCN(C(=O)O[C@H]2c3nccnc3C(=O)N2c2ccc(Cl)cn2)CC1`, for which the “viability (% of control)” value is 131%.

Turning to `CN(C)[C@@H]1C(=O)C(C(N)=O)=C(O)[C@@]2(O)C(=O)C3=C(O)c4c(O)cccc4[C@@](C)(O)[C@H]3C[C@@H]12`, the “viability (% of control)” value is 102%.

Turning to `C[C@@H]1O[C@@H](O[C@H]2C[C@@H](O)[C@]3(CO)[C@H]4[C@H](O)C[C@]5(C)[C@@H](C6=CC(=O)OC6)CC[C@]5(O)[C@@H]4CC[C@]3(O)C2)[C@H](O)[C@H](O)[C@H]1O`, the Potency is 0.0332 µM (active).

With `C[C@@H]1[C@@H](C(=O)C[C@H]2O[C@@H]3O[C@]4(C)CC[C@@H]5[C@H](C)CC[C@@H]([C@H]2C)[C@@]35OO4)O[C@@H]2O[C@]3(C)CC[C@H]4[C@H](C)CC[C@@H]1[C@@]24OO3`, the Potency is 0.264 µM (active).

For the compound `COc1ccc(C(CN(C)C)C2(O)CCCCC2)cc1` (configuration not stated), the “viability (% of control)” value is 97.5%.

For `CNC(=O)c1ccc(N2C(=S)N(c3ccc(C#N)c(C(F)(F)F)c3)C(=O)C23CCC3)cc1F`, the Potency was 9.35 µM (active).

Take `Cn1cc(C2=C(c3cn(C4CCN(Cc5ccccn5)CC4)c4ccccc34)C(=O)NC2=O)c2ccccc21`: the Potency was 8.33 µM (active).

For the compound `O=C1CC[C@@]2(O)[C@H]3Cc4ccc(O)c5c4[C@@]2(CCN3CC2CC2)[C@H]1O5`, the “viability (% of control)” value is 124%.

Consider `N[C@@H](Cc1ccc(N(CCCl)CCCl)cc1)C(=O)O`, for which the Potency is 3.32 µM (active).

As to `C=C(C)[C@H]1Cc2c(ccc3c2O[C@@H]2COc4cc(OC)c(OC)cc4[C@@H]2C3=O)O1`, the Potency is 0.372 µM (active).

`CNC(=O)N1N=C(c2ccc(N)cc2)c2cc3c(cc2CC1C)OCO3` (configuration not stated): the Potency was 7.43 µM (active).

`CC(C)CC(N(C)C)C1(c2ccc(Cl)cc2)CCC1` (configuration not stated): the “viability (% of control)” value was 100%.

As to `C#CCN(C)[C@H](C)Cc1ccccc1`, the “viability (% of control)” value is 94.5%.

Turning to `Cc1sc2c(c1C)C(c1ccc(Cl)cc1)=N[C@@H](CC(=O)OC(C)(C)C)c1nnc(C)n1-2`, the Potency was 1.18 µM (active).

Consider `Cc1cc(SCc2sc(-c3ccc(C(F)(F)F)c(F)c3)nc2C)ccc1OCC(=O)O`, for which the Potency was 26.4 µM (active).

In the case of `CCCC(C)(COC(N)=O)COC(=O)NC(C)C` (configuration not stated), the “viability (% of control)” value was 113%.

Turning to `COC[C@H]1OC(=O)c2coc3c2[C@@]1(C)C1=C(C3=O)C2CCC(=O)[C@@]2(C)C[C@H]1OC(C)=O` (some centres not stated), the Potency was 1.66 µM (active).

Turning to `NCC1(CC(=O)O)CCCCC1`, the “viability (% of control)” value is 114%.

With `Fc1ccc(C(OCCN2CCN(CCCc3ccccc3)CC2)c2ccc(F)cc2)cc1`, the Potency is 13.2 µM (active).

In the case of `Cc1cccc(C)c1NC(=O)CN1CCCC1=O`, the “viability (% of control)” value was 92.6%.

Turning to `COc1ccc(C(=O)c2c(C)n(CCN3CCOCC3)c3ccccc23)cc1`, the “viability (% of control)” value was 106%.

As to `CC(O)(CS(=O)(=O)c1ccc(F)cc1)C(=O)Nc1ccc(C#N)c(C(F)(F)F)c1` (configuration not stated), the Potency is 0.418 µM (active).

Regarding `CN(C)CCc1ccc(O)cc1`, the Potency was 9.35 µM (active).

For `CC1=C2C[C@@H]3[C@@H](CC=C4C[C@@H](O)CC[C@@]43C)[C@@H]2CC[C@]12O[C@H]1C[C@H](C)CN[C@H]1[C@H]2C`, the “viability (% of control)” value is 129%.

The record behind these values is PubChem BioAssay (NCATS).
